# Laboratory results as given in PubChem BioAssay.
# Activity calls are given as the source filed them.
# Assays:
# [1] = tested on: Plasmodium falciparum Sir2 (PF13_0152, Sir2A); experiment: Plasmodium falciparum Sir2A binding compounds – biochemical, small-molecule microarray, 635 nm fluorescence, primary screen (AID 1098); conditions: fluorescence 635 nm, higher = more signal;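 further: score merges spot fluorescence intensity with its signal-to-noise ratio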
# [2] = probe aDKK1 binding to arrayed compounds – biochemical, biotinylated probe, 635/667 nm fluorescence, primary screen (AID 1099); conditions: small-molecule microarray, higher = more signal;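 further: score merges 667nm spot fluorescence with signal to noise across triplicate slides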
# [3] = probe aCHRDL2 binding to arrayed compounds – biochemical, biotinylated probe, 635/667 nm fluorescence, primary screen (AID 1100); conditions: small-molecule microarray, higher = more signal
# [4] = change in splice reporter luminescence, either direction, cell-based, HEK293, spliceosome inhibition project, primary screen (AID 1101); conditions: HEK293 splicing luciferase reporter, 24 h, higher = more signal, called active from +8 up or from −8 down;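 further: HEK293 cells carrying a splicing-competent luciferase reporter gene; test concentration not given here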
# [5] = molecular target: Fibroblast growth factor 10 (Homo sapiens) (UniProt O15520); experiment: compounds binding fibroblast growth factor 10 – biochemical, small-molecule microarray, 635 nm fluorescence, primary screen (AID 1102); conditions: FGF10 binding, fluorescence 635 nm, higher = more signal
# Chain of Fibroblast growth factor 10 (Homo sapiens) (O15520 whole entry, looked up): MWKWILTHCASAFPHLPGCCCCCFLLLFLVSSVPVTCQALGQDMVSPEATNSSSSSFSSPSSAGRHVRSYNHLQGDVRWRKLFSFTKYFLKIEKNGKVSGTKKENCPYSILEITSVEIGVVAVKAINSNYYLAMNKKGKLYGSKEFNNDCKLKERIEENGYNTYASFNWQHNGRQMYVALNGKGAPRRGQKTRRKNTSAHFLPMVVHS
# [6] = tested on: glycogen synthase kinase-3 (GSK3A per assay name; protocol says GSK3B); experiment: compounds binding glycogen synthase kinase-3 – biochemical, small-molecule microarray, 635 nm fluorescence, GSK3A, primary screen (AID 1103); conditions: fluorescence 635 nm, higher = more signal; further: the record names both GSK3A and GSK3B
# [7] = molecular target: Epidermal growth factor receptor (Homo sapiens) (UniProt P00533); experiment: compounds binding epidermal growth factor receptor – biochemical, small-molecule microarray, 635 nm fluorescence, primary screen (AID 1104); conditions: EGFR binding, higher = more signal;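 further: score merges 667 nm emission intensity with spot signal to noise over triplicate slides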
# Chain of Epidermal growth factor receptor (Homo sapiens) (P00533 whole entry, looked up): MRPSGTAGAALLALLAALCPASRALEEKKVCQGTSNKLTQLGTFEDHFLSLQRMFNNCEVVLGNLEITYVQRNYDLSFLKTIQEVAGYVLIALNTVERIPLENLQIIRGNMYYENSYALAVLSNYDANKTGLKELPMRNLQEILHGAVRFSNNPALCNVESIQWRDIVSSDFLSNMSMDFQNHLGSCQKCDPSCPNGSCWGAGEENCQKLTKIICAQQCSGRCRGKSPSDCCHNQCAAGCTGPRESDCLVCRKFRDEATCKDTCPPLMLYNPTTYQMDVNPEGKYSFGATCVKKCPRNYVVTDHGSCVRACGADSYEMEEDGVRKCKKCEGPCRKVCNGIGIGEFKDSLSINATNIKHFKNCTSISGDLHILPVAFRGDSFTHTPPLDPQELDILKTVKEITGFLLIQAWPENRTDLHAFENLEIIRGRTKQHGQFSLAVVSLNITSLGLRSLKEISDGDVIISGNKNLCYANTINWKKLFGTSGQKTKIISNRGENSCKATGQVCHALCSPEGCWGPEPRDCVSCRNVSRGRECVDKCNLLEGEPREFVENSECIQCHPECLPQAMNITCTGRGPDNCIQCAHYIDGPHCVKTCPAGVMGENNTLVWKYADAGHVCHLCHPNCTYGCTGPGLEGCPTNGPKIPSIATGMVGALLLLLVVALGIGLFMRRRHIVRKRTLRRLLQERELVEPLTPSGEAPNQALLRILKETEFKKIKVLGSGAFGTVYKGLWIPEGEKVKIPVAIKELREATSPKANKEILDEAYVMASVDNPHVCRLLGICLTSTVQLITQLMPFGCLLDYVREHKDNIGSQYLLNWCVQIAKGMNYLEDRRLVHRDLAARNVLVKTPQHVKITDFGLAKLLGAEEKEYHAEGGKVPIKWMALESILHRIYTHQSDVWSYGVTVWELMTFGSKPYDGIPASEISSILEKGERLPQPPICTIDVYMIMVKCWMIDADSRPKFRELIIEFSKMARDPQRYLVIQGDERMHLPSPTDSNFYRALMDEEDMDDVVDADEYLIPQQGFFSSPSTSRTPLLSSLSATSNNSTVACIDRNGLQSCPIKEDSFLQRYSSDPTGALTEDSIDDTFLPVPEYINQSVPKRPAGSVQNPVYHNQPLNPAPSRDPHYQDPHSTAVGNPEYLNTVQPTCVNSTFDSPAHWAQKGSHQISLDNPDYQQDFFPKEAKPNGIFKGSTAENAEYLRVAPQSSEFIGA
# [8] = molecular target: Follistatin-related protein 3 (Homo sapiens) (UniProt O95633); experiment: compounds binding follistatin-related protein 3 – biochemical, small-molecule microarray, 635 nm fluorescence, primary screen (AID 1105); conditions: FSTL3 binding, higher = more signal;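 further: score merges emission near 667 nm and signal to noise per printed spot across three slides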
# Chain of Follistatin-related protein 3 (Homo sapiens) (O95633 whole entry, looked up): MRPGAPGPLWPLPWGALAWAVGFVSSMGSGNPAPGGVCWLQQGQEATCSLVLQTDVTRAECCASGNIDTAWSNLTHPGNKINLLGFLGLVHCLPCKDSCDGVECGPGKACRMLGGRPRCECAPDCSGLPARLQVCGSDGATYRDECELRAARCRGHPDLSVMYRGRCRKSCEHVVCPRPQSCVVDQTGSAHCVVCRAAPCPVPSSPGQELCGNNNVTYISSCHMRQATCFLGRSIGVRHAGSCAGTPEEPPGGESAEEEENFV
# [9] = molecular target: Dickkopf-related protein 1 (Homo sapiens) (UniProt O94907); experiment: small molecules binding DKK1 protein – biochemical, small-molecule microarray, 635 nm fluorescence scan, primary screen (AID 1106); conditions: higher = more signal;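 further: score merges emission near 667 nm with signal to noise over three replicate slides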
# Chain of Dickkopf-related protein 1 (Homo sapiens) (O94907 whole entry, looked up): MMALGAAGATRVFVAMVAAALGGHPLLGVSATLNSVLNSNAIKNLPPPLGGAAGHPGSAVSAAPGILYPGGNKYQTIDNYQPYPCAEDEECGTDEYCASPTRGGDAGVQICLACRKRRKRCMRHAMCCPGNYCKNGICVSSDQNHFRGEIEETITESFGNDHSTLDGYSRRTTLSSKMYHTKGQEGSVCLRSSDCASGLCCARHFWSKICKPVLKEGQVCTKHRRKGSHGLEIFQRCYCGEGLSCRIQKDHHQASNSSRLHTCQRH
# [10] = tested on: Inhibin beta A chain (activin A); experiment: small molecules binding activin A – biochemical, small-molecule microarray, 635 nm fluorescence scan, primary screen (AID 1107); conditions: INHBA, higher = more signal;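 further: mouse activin A protein probed at 4.33 µg/mL on printed slides; score merges bound-protein fluorescence near 667 nm with spot signal-to-noise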
# [11] = tested on: Human papillomavirus type 1a protein E7 (residues 44-93); experiment: small molecules binding HPV E7 44-93 – biochemical, small-molecule microarray, residues 44-93, 635 nm fluorescence, primary screen (AID 1108); conditions: fluorescence 635 nm, higher = more signal;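 further: E7 fragment applied at 1 µg/mL in TBST for 1 h at 4 C; score combines spot fluorescence with its signal to noise ratio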
# [12] = hepatitis C replication reporter changes, two-sided – Huh7 cells, luciferase reporter, HCV replication inhibitor project, primary screen (AID 1109); conditions: Huh7 HCV replicon luciferase reporter, 48 h; higher = more signal;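 further: huh7 hepatoma cells harbouring a luciferase neomycin HCV replicon reporter; luciferase luminescence as measure of HCV replicon replication; test concentration not given here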
# [13] = molecular target: Left-right determination factor 2 (Homo sapiens) (UniProt O00292); experiment: small molecules binding LEFTY2 protein – biochemical, small-molecule microarray, 635 nm fluorescence scan, primary screen (AID 1110); conditions: higher = more signal
# Chain of Left-right determination factor 2 (Homo sapiens) (O00292 whole entry, looked up): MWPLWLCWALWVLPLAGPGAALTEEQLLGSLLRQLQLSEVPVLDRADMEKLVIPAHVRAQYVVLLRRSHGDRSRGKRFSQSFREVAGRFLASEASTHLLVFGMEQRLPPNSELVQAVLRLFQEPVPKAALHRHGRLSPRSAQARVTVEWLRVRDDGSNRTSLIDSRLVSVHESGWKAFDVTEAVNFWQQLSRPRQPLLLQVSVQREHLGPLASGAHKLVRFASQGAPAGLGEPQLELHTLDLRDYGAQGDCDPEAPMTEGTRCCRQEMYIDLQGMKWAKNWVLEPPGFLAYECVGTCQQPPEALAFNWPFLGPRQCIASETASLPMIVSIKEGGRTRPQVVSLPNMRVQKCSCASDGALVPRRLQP
# [14] = molecular target: Calmodulin-1 (Homo sapiens) (UniProt P0DP23); experiment: small molecules binding calmodulin-1 with EGTA – biochemical, small-molecule microarray, Cy5-labelled CALM1, profiling panel (AID 1111); conditions: Cy5-CALM1 binding fluorescence, higher = more signal;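 further: labelled calmodulin applied in Tris saline Tween buffer holding calcium plus EGTA and DTT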
# [15] = molecular target: Calmodulin-1 (Homo sapiens) (UniProt P0DP23); experiment: small molecules binding Ca-loaded calmodulin-1 – biochemical, small-molecule microarray, Cy5-labelled CALM1, plus calcium, artefact control for SMM control-protein annotation, profiling panel (AID 1112); conditions: Cy5-CALM1 binding fluorescence, higher = more signal;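 further: score merges spot fluorescence with signal to noise from triplicate slides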
# [16] = probe aWnt5a binding to arrayed compounds – biochemical, biotinylated probe, 635/667 nm fluorescence, primary screen (AID 1113); conditions: small-molecule microarray, higher = more signal;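 further: score merges 667 nm fluorescence intensity with signal-to-noise per printed feature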
# [17] = probe aShh binding to arrayed compounds – biochemical, biotinylated probe, 635/667 nm fluorescence, primary screen (AID 1114); conditions: small-molecule microarray, higher = more signal;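 further: probe is biotin-labelled aShh protein from a stem cell growth factor screen; measures binding of labelled protein to compounds printed on the slide; score merges feature fluorescence at 667 nm with signal-to-noise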
# [18] = probe aNog binding to arrayed compounds – biochemical, biotinylated probe, 635/667 nm fluorescence, primary screen (AID 1115); conditions: small-molecule microarray, higher = more signal;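 further: probe is biotinylated aNog protein used at 0.15 µg/mL for 1 h at 4 C; z-score combines 667 nm fluorescence of each spot with its signal to noise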
# [19] = molecular target: Torsin-1A-interacting protein 1 (Homo sapiens) (UniProt Q5JTV8); experiment: compound microarray binding of lysate hLAP1 – cell lysate, small-molecule microarray, COS7 lysate, 635/667 nm fluorescence, primary screen (AID 1116); conditions: 635 nm fluorescence, higher = more signal
# Chain of Torsin-1A-interacting protein 1 (Homo sapiens) (Q5JTV8 whole entry, looked up): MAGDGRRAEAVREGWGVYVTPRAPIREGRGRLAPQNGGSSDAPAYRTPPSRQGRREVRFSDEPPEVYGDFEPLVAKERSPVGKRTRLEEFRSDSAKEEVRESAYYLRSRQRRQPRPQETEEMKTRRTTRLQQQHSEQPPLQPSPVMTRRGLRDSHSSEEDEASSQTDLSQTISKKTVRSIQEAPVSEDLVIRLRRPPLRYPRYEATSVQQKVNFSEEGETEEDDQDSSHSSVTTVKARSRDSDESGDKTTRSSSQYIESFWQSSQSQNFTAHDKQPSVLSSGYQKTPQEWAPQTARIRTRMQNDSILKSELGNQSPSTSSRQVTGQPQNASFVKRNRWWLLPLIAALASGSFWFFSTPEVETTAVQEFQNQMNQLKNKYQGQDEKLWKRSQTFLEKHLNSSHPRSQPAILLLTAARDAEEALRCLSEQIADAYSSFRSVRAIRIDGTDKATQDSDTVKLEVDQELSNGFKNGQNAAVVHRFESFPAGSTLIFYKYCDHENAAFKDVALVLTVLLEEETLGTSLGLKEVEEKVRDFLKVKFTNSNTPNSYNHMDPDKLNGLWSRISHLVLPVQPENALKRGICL
# [20] = molecular target: Alpha-bungarotoxin (Bungarus multicinctus) (UniProt P60615); experiment: compounds binding labelled alpha-BTX control protein – biochemical, small-molecule microarray, Alexa647 label, 635/667 nm fluorescence, artefact control for SMM control protein annotation, profiling panel (AID 1117); conditions: alpha-BTX-A647 binding fluorescence, higher = more signal
# Chain of Alpha-bungarotoxin (Bungarus multicinctus) (P60615 whole entry, looked up): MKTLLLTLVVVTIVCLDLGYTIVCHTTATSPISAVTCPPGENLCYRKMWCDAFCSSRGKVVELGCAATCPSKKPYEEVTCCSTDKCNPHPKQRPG
SMILES,composite z-score [1],composite z-score [2],composite z-score [3],z-score [4],composite z-score [5],composite z-score [6],composite z-score [7],composite z-score [8],composite z-score [9],composite z-score [10],composite z-score [11],z-score [12],composite z-score [13],composite z-score [14],composite z-score [15],composite z-score [16],composite z-score [17],composite z-score [18],composite z-score [19],composite z-score [20]
CCCCO[C@H]1C[C@H]2C(I)=C[C@@H]1C(=O)[C@]21CO1,1.08,-0.37,-0.529,-0.26 (inactive),0.104,-0.487,0.0707,0.127,0.668,0.173,-0.977,-2.7,0.312,-0.331,-0.502,-0.0735,-0.0866,0.0327,-0.243,-0.0708
[N-]=[N+]=NCc1ccccc1C[C@]1(C(N)=O)N=C(c2ccc(OCCCO)cc2)O[C@H]1c1ccccc1,1,0.774,0.827,-0.0612 (inactive),0.703,0.854,-1.17,-0.188,-1.14,-0.0778,1.45,-2.07,-1.1,0.637,0.784,0.0003,0.14,0.581,2.27,0.623
COc1cccc(/C=C/C=O)c1,-0.663,0.24,-0.326,0.85 (inactive),0.393,0.0414,0.417,0.237,0.339,-0.115,0.105,-0.56,0.402,0.0577,-0.363,0.185,0.218,-0.354,0.185,-0.124
